The panel holds about 83,000 compounds, 20% with a hit somewhere; the sample as a whole holds those more often.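 A percent growth of 40 corresponds to 60% growth inhibition; 0 means no net growth; -100 means all cells died. Active threshold: below 10.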 Unmarked numbers belong to inactive results. Calls of active or inactive are those of the source.
How the values were obtained:
Test in all cases: NCI-60 one-dose screen, 48 h (100 = growth as untreated, 0 = no growth, -100 = all killed)
Conditions in all cases: 10 µM unless noted
[1] = test system: HCT-15 colon
[2] = test system: HT29 colon
[3] = test system: SNB-75 CNS
[4] = test system: SNB-19 CNS
[5] = test system: UACC-62 melanoma
[6] = test system: LOX IMVI melanoma
[7] = test system: SK-MEL-28 melanoma
[8] = test system: SK-MEL-2 melanoma
[9] = test system: EKVX NSCLC
[10] = test system: SN12C renal
[11] = test system: UO-31 renal
[12] = test system: TK-10 renal
[13] = test system: ACHN renal
[14] = test system: CAKI-1 renal
[15] = test system: A498 renal
[16] = test system: CCRF-CEM leukemia
[17] = test system: MOLT-4 leukemia
[18] = test system: SK-MEL-5 melanoma
[19] = test system: PC-3 prostate

Row | SMILES | growth [1] | growth [2] | growth [3] | growth [4] | growth [5] | growth [6] | growth [7] | growth [8] | growth [9] | growth [10] | growth [11] | growth [12] | growth [13] | growth [14] | growth [15] | growth [16] | growth [17] | growth [18] | growth [19]
1 | COc1cc(C(=O)Oc2ccccc2OC(=O)c2cc(OC)c(OC)c(OC)c2)cc(OC)c1OC | 99.4% | 110% | 95.3% | 97% | 103% | 94.9% | 120% | 115% | 95.7% | 98.4% | 84.5% | 98.4% | 93.9% | 91.6% | 108% | 97.2% | 114% | – | –
2 | NC(N)=N/N=C(/c1ccccc1)c1ccc(F)cc1 | 10.3% | -1.2% (active) | 18% | 26.8% | 4.05% (active) | 18.6% | 35.1% | -15.1% (active) | 35.1% | 17.2% | -8.69% (active) | 50.5% | 29.3% | – | -16.6% (active) | -14.3% (active) | -10.1% (active) | -18.7% (active) | –
3 | COc1ccc(-n2nc(C)c3c(Oc4ccc(NC(=O)Nc5c(Cl)cccc5Cl)cc4)ncnc32)cc1 | 105% | 107% | 93.6% | 98.5% | 98.4% | 100% | 106% | 106% | 95.8% | 101% | 86.5% | 110% | 106% | 95.3% | 99.1% | 95.5% | 106% | 99.9% | –
4 | COc1ccc2c(c1)CC/C(=C\c1cncc(Br)c1)C2=O | 94.7% | 79.7% | 120% | 90.7% | – | 88.3% | – | 95.1% | 99.2% | – | 96.5% | 85% | 84.9% | 86.6% | 96.5% | 13.5% | 83.5% | – | –
5 | O=C(NCCN1CCOCC1)Nc1ccc(-c2cc3c(Nc4ccc(Oc5cccc(C(F)(F)F)c5)c(Cl)c4)ncnc3s2)cc1 | -56.2% (active) | -69.2% (active) | -48.4% (active) | 43.1% | -40.3% (active) | -86.6% (active) | -49.8% (active) | 32% | 20.8% | 42.9% | -35.8% (active) | 49.8% | 11.8% | 8.01% (active) | 40.3% | 3.33% (active) | -4.36% (active) | -90.9% (active) | –
6 | N#Cc1c(-c2ccc(Cl)cc2)nc(N=Nc2c(O)[nH]c3ccc(Cl)cc23)nc1N1CCOCC1 | 100% | 107% | 68.7% | 101% | 93.7% | 83.2% | 101% | 98.1% | 86.1% | 97% | 67.5% | 120% | 94.6% | 85.2% | 73.2% | 111% | 110% | – | –
7 | CC(=O)O[C@H]1CC[C@]2(C)[C@H]3CC=C4[C@@H]5CC(C)(C)CC[C@]5(C(=O)NCCNCCNCCN)CC[C@@]4(C)[C@]3(C)CC[C@H]2C1(C)C | -74.8% (active) | -47.7% (active) | 71% | 92.6% | 93.9% | – | 93.1% | 96.9% | 81.9% | 89.5% | 79.1% | 97.2% | -25.4% (active) | 77.8% | 54.6% | -9.21% (active) | -13% (active) | 90.7% | –
8 | CC(C)c1c(C(=O)c2ccccc2)c(-c2ccccc2)c(-c2ccc(F)cc2)n1CC[C@@H](O)C[C@@H](O)CC(=O)O | 47.5% | 106% | – | 57.4% | 16.6% | – | 65.4% | 36.2% | 68.2% | 31.9% | 72% | 116% | 25.3% | 21.6% | – | 81.4% | 87.6% | – | 37%
9 | C=CC(=O)Nc1cccc(-c2nc(SC)nc(NCCN3CCOCC3)c2C#N)c1 | 90.1% | 89.4% | 44.8% | 88.5% | 86.7% | 85.5% | 114% | 82.6% | 86.5% | 81.2% | 61.4% | 134% | 80.8% | 86.2% | 78.3% | 95.6% | 75.9% | – | –
10 | CC(C)C1=C[C@@]23CC[C@@H]4[C@](C)(CCC[C@@]4(C)C(=O)N4CCCNCC4)[C@H]2C[C@@H]1[C@H]1C(=O)CCC(=O)[C@H]13 | 97.5% | 108% | 63.5% | 99.5% | – | 92.1% | 109% | – | 95.2% | 102% | 79.2% | 104% | 92.1% | 81.1% | 97% | 101% | 96.5% | – | 93%
11 | O=C(O)c1ccc(NC(=O)c2ccc(-c3cccc([N+](=O)[O-])c3)o2)cc1 | 99.2% | 104% | 88% | 92% | 98.4% | 95.3% | 107% | 102% | 93.6% | 93.2% | 77.8% | 102% | 104% | 88% | 110% | 106% | 109% | 101% | –
12 | c1ccc(-c2c(-c3ccccc3)[n+](Cc3ccc4ccccc4c3)c(-c3ccc(-c4nc5ccccc5s4)cc3)n2Cc2ccc3ccccc3c2)cc1 | -91.5% (active) | -85.5% (active) | -78.8% (active) | -97.6% (active) | – | -98.3% (active) | -88.3% (active) | -88.7% (active) | -93.4% (active) | -86.7% (active) | -94.1% (active) | -80.9% (active) | -96.8% (active) | -89.5% (active) | -97.4% (active) | -14.8% (active) | -51.9% (active) | – | -88.8% (active)
13 | CC(=O)Oc1ccc(Cl)cc1CN(C(C)=O)C1CCCCC1 | 101% | 107% | 93.7% | 95.7% | 86.8% | 114% | 106% | 112% | – | 97.3% | 90.5% | 110% | 102% | – | – | 87.9% | 85.9% | 101% | –
14 | CCOc1cc2ncc(C#N)c(Nc3ccc(F)c(Cl)c3)c2cc1NC(=O)CC1CCSS1 (stereo not drawn) | -71.1% (active) | -72.5% (active) | -72% (active) | -34.5% (active) | -66% (active) | -81.2% (active) | -79.1% (active) | -49.2% (active) | -55% (active) | -55.9% (active) | -92.4% (active) | -74.2% (active) | -90.7% (active) | -73.4% (active) | -53.7% (active) | -20.2% (active) | -47% (active) | – | –
15 | Cc1nc2c3c(-c4ccccc4)c(-c4ccccc4)oc3ncn2n1 | 101% | 95.8% | 69.9% | 96.6% | 92.3% | 90.7% | 118% | 101% | 88.9% | 96.5% | 83.9% | 108% | 94.6% | 88.6% | 67.9% | 96.7% | 89.9% | 96.3% | –
16 | FC(F)(F)c1ccc(-c2cn3nc(-c4c[nH]c5ccc(Br)cc45)sc3n2)cc1 | 70.6% | 97.4% | 86.1% | 100% | 84.8% | 88.2% | 111% | 97.8% | 68.9% | 93.9% | 68.8% | 112% | 88.6% | 61.4% | 113% | 95% | 87.6% | 96.3% | –
17 | COC(=O)[C@@H]1CCCN1C(=O)[C@@H]1CCCN1C(=O)[C@H](Cc1ccccc1)NC(=S)Nc1cc(C(F)(F)F)cc(C(F)(F)F)c1 | 76.4% | 74.7% | 73.8% | 33.3% | 85.3% | 88.5% | 85.3% | -21.9% (active) | 75.7% | 95% | 75.5% | 85.1% | 72.2% | 72.3% | – | – | 50.1% | 86.4% | –
18 | C=CC(=O)Nc1cccc(-c2nc(SC)nc(NCCc3ccc(OC)c(OC)c3)c2C#N)c1 | 52.3% | 77.5% | 37.9% | 71.8% | 48.1% | 56.6% | 72.3% | 65.7% | 43.8% | 47.6% | 45.1% | 82.4% | 35.7% | 52.8% | 18.5% | 26.3% | 2.39% (active) | -29.2% (active) | –
19 | C=C(C)[C@@H]1CC[C@]2(C(=O)OC)CC[C@]3(C)[C@H](CC[C@@H]4[C@@]5(C)C/C(=C/c6ccc(OC)cc6)C(=O)C(C)(C)[C@@H]5CC[C@]43C)[C@@H]12 | 59.6% | 32.1% | 75.7% | 108% | – | 79.6% | 102% | 104% | 84.7% | 84.9% | 79.7% | 107% | 90.5% | 90.5% | 93.7% | 58.8% | 58.3% | 95.8% | –
20 | NC(=NC1C2CC3CC(C2)CC1C3)Nc1ccc(I)cc1 (stereo not drawn) | 43.9% | 9.6% (active) | 57.1% | 27.5% | – | 61.9% | – | 50.3% | 32.2% | – | 18.6% | 43.5% | 7.41% (active) | 18% | -12.5% (active) | 8.16% (active) | 5.63% (active) | – | 36.9%
21 | COc1ccc(/C=C\c2cc(OC)c(OC)c(OC)c2)cc1OC(=O)c1cccc(Cn2cc(CCOC(=O)[C@H](N)Cc3cn(C)c4ccccc34)nn2)c1 | 12.4% | 8.6% (active) | 22.9% | 31.2% | 42.7% | 22.3% | 63.1% | 51.1% | 47.2% | 38.5% | 42.5% | 79.6% | 26.6% | 34.4% | – | 10.2% | 6.32% (active) | – | –
22 | O=c1c2c3c(sc2nc(N/N=C/c2cn(-c4ccccc4)nc2-c2ccc(Cl)cc2)n1Cc1ccccc1)CCCC3 | 114% | 110% | 102% | 107% | 94.7% | 110% | 112% | – | 106% | 127% | 95.9% | 129% | 117% | 98.9% | 112% | 109% | 22% | 104% | –
